# Pf Dd2 inh – Plasmodium falciparum Dd2 growth inhibition; P. falciparum Dd2 growth, SYBR Green, 72 h; Potency, µM (titrated, usually from 28.9 µM), for inactives: at the highest dose activity, negative = inhibition, actives largely listed as inhibitors; actives 4.3% (n = 120,000); active means well fitted inhibition curve with a large enough effect;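 further: plate controls were DMSO vehicle for no effect and reference drug for full effect; nearly all actives have a fitted effect of over 65% in size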
#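 Infected erythrocytes (Dd2, 0.3% parasitemia, 2.5% hematocrit final) are added to compound in RPMI-1640/Albumax II medium, grown 72 h at 37C in low oxygen, then lysed with saponin/Triton-X containing SYBR Green and read by fluorescence.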
# Active calls of the source: *; i = inactive; [ ] = remark or other dose. Only a selection was taken, and hits are over-represented in it overall. Potency means the concentration at half of the fitted maximal effect.
SMILES,Pf Dd2 inh
Cc1nc2n(c1C(=O)N(C)C)CCN(C(=O)c1cc(=O)n(C)c(=O)n1C)C2,-8.0%
O=C(N1CCN(Cc2ccccc2)CC(O)C1)C1(N2CCCC2)CCCC1 (stereo not given),4.47µM*
CCC1=C(C(=O)OC)C(c2cccc(OC)c2OC)N2C(CC(=O)NC3CC3)=CSC2=N1 (stereo not given),i
COc1ccc(Cl)cc1NC(=O)Cn1nc(C(F)(F)F)c2c1CCCC2,5.8%
COc1ccc(CN2CCC[C@H]2c2nc(-c3ccc(-n4ccnc4)nc3)no2)c(OC)c1OC,10µM*
O=C(NC1CC(c2nnc(CO)n2C2CC2)C1)c1scc2c1OCCO2 (stereo not given),-24.1%
O=C(O)c1cncc(N2CCC3(CC2)CNC(C(=O)O)C3)n1 (stereo not given),3.1%
CCCCS(=O)(=O)c1oc(-c2ccc(F)cc2)nc1S(=O)(=O)c1ccccc1,-23.7%
O=C(NC1CCS(=O)(=O)C1)c1cc2c(s1)CN(C1CCCC1)C2 (stereo not given),i
Cc1cc(C)cc(-n2c(-c3ccccc3)c(C)n3c4c(=O)n(C)c(=O)n(C)c4nc23)c1,20.9%
c1cc(-c2nc(-c3ccc(OC4CNC4)cc3)no2)ccn1,3.98µM*
CC1(NC(=O)C2CC2)CN(Cc2nc(-c3ccccc3)cs2)C1,i
CN1CC(=O)N(C2CCCNC2)Cc2c(NCCCc3ccccc3)ncnc21 (stereo not given),-6.3%
CC(C)CC1=NC2(CCN(C(=O)c3cccc(N(C)C)c3)CC2)C(=O)N1,-2.4%
CC(C)CCNC(=O)C1(CCO)CCN(c2ncccn2)C1 (stereo not given),32.6%
Cc1ccc(NC(=O)CCCn2nc(C)c3c(C)n(-c4ccccc4)nc3c2=O)cc1Cl,13.9%
O=C(c1ccoc1)N1CCC2(CC1)CN(Cc1ccccc1)CC2CO (stereo not given),i
COc1ccc(-c2nnc3ccc(N(C)Cc4ccccc4)nn23)nc1,7.94µM*
O=C(Cc1ccsc1)Nc1cccc(-c2nnc3n2CCCC3)c1,8.91µM*
O=C(Nc1ccc(-c2nnc3n2CCCC3)cc1)c1ccncc1,i
COc1ccc(NC(=O)N[C@H]2CO[C@H]3[C@@H]2OC[C@@H]3n2cc(-c3ccccc3)nn2)cc1,i
CN(Cc1nccn1Cc1ccccc1)C(=O)CCc1ccc2c(c1)OCO2,-9.7%
Cc1ccc(CCC(=O)N2CC[C@@](O)(C3CCOCC3)[C@H](C)C2)cc1,-3.4%
CCCn1cc(C(=O)N2CC[C@@](O)(COC)C(C)(C)C2)c(C)n1,1.8%
COCCc1nn2c(=O)cc(COC(=O)C(c3ccccc3)c3ccccc3)nc2s1,1.26µM*
SMILES,Pf Dd2 inh
O=C1CO[C@H]2CCN(CCCc3ccccc3)CC[C@@H]2N1Cc1ccccc1,3.98µM*
CCc1ccccc1NC(=O)Nc1cccc(-c2ccc(N3CCOCC3)nn2)c1,-23.8%
CCN(CC)C(=O)CCc1c(C)nn(-c2cccc(C)c2)c1Oc1ccccc1,-14.4%
CN(C)C[C@@H]1CN(C)C[C@H]1NS(=O)(=O)c1ccc2c(c1)CCCC2,3.16µM*
COc1ccccc1-c1nn2c(=O)cc(CN3CCN(S(=O)(=O)c4ccc(C)cc4)CC3)nc2s1,9.1%
O=C(c1cc(Cl)ccc1F)N1CCC[C@H]1c1nc(-c2ccccc2)no1,-4.7%
O=C(NCc1ccc2c(c1)CCN2C(=O)c1ccc(F)cc1)c1ccco1,2.82µM*
CN1[C@@H](CCC(=O)N2CCc3ccccc32)CNC(=O)[C@@H]2[C@H]1CCN2Cc1ccc(S(C)(=O)=O)cc1,-16.6%
FC(F)(F)c1ccccc1-c1cc(-c2cccnc2)c2cncn2c1,-24.1%[44.1 µM]
CN1C(=O)CO[C@H]2CN(Cc3c[nH]c4ccccc34)C[C@H]21,i
CCN1CCCC2(Cc3ccccc3CN(C(=O)CCC(=O)O)C2)C1 (stereo not given),16.6%
COC1CN(c2cccc(F)c2)C12CCN(C(=O)CC1CCCCC1)CC2 (stereo not given),8.91µM*
COC(=O)N1CCC2(C1)C(=NC1CCCC1)NC(=O)N2c1cccnc1 (stereo not given),-7.9%
COC1CN(C2CCN(C(=O)c3cccnc3C)CC2)C12CCOCC2 (stereo not given),-20.8%
CCOc1ccccc1NC(=O)N1CC2CC(C1)[C@H]1CCCC(=O)N1C2 (stereo not given in full),-9.8%
COc1ccc(-c2noc(-c3nc(Cc4ccccc4)no3)n2)cc1OC,i
O=C1Nc2ccccc2O[C@H]2C[C@@H]1N(Cc1nccs1)C2,-5.2%[44.1 µM]
O=C(N[C@H]1C[C@H]2C(=O)Nc3cc(Cl)ccc3C(=O)N2C1)c1ccccc1,12.5%[44.1 µM]
Cc1nc2c(c(-c3ccc(Cl)cc3)n1)CCN(C(=O)c1ccccc1)CC2,-16.8%
O=C(O)c1ccccc1C(=O)N1Cc2[nH]cnc2C[C@H]1c1nc(-c2ccc(C(F)(F)F)cc2)no1,-21.8%
CCn1nccc1C(=O)N1CCCC2(C=Cc3ccccc3O2)CC1 (stereo not given),-14.0%
O=C1NC(=NC2CCCC2)C2(CCN(CC3CC3)CC2)N1c1cc(F)cc(F)c1,-8.1%
O=C(c1cn(CC2CCCO2)nn1)N1CCN(c2cccc(C(F)(F)F)c2)CC1 (stereo not given),-21.5%
O=C(COc1ccccc1)Nc1ccc([C@@H](O)[C@H]2COCC(=O)N2CCCc2ccccc2)cc1,7.94µM*
CCC1=C(C(=O)OC)C(c2ccccc2)N2C(CC(=O)NCC3CC3)=CSC2=N1 (stereo not given),-3.1%
SMILES,Pf Dd2 inh
CCOC(=O)C1=C(CN(CC)Cc2ccccc2)NC(=O)NC1c1ccc(OC)cc1 (stereo not given),i
Cc1cc(C)c(CNC(=O)c2nc(-c3ccccc3C#N)cc3c2ccn3C(C)C)c(=O)[nH]1,i
COC(=O)c1sc(-c2ccccc2)cc1NC(=O)c1cccc(F)c1,i[5.79 µM]
Cc1ccc(CSC2=Nc3ccccc3C3=NC(CCC(=O)NCCc4ccccc4)C(=O)N23)cc1 (stereo not given),10µM*
CCCS(=O)(=O)N1C[C@@H](Oc2ccccc2)C[C@@H]1C(=O)NC,-4.2%
Cc1ccc(NC(=O)CSc2nc3ccc(NC(=O)c4ccco4)cc3s2)c(C)c1,-8.5%
Cc1cccc(Nc2ncc(NC(=O)c3cccc(F)c3)c(Nc3cccc(C)c3)n2)c1,2.24µM*
CC(=O)Nc1ccc(CN2CCC3(CC2)CC(=O)c2ccccc2O3)cc1,i
Cc1cc(C)c(CNC(=O)c2nc(-c3ccnn3C)cc3c2ccn3C(C)C)c(=O)[nH]1,7.08µM*
CC(C)n1nc(OC(C)(C)C(=O)NC2CC2)c2cc(CN3CCOCC3)ccc21,i
FC(F)(F)c1ccc(N2C3CCC2CN(Cc2ccc(-c4ccccc4)cc2)C3)cc1,i
COC(=O)CCCNC(=O)[C@@H]1[C@@H](NC(=O)NC2CCCCC2)CCN1C(=O)CC(C)(C)C,14.6%
CN1[C@@H](CCC(=O)N2CCc3ccccc32)CNC(=O)[C@@H]2[C@H]1CCN2Cc1ccc(O)cc1,-24.6%
CCCC(=O)N1Cc2ccccc2CC2(CCCN(CCC)C2)C1 (stereo not given),8.91µM*
CCS(=O)(=O)c1ncc(N(Cc2ccccc2)Cc2ccco2)c(C(=O)Nc2ccccc2C)n1,-15.7%
COC(=O)c1ccc(NC(=O)Cn2c(C)cc3nc4n(c(=O)c32)CCCCC4)cc1,91.4%
CC1=C[C@@H](CNCCN(C)C)[C@H](C(C)C)C[C@H]1Cc1nnc(C)o1,i
Cc1ccc(NC(=O)c2sc3nc(-c4cccs4)ccc3c2N)cc1F,-3.7%

# Bioassay records as filed in PubChem.
